# In the supplement of paper PMC9794691:
# System: PC9
# Test: area under confluence curve of compound monotherapy; compare to DMSO control AUC of the same experiment (AUC (confluence x time, arbitrary))
# Settings: 100 nM; DMSO control AUC in same experiment: 44384
# Experimental: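 compare to DMSO control AUC of the same experiment; Monotherapy arm of the osimertinib DTP screen: EGFR-mutant NSCLC cells were treated with the test compound alone at a fixed dose (highest dose with <50% inhibition of parental cells, or 1 uM), then switched to drug-free medium at the DTP stage. IncuCyte confluence was tracked and AUC computed in Prism. AUC scale depends on experiment duration, so each row carries the same-experiment DMSO control AUC (monotherapy activity = DMSO AUC minus monotherapy AUC). The monotherapy value is shared between screen formats.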
row,Compound,area under confluence curve
1,C/C=C/Cn1cc(-c2cc(OC)c(C(=O)N3CCOCC3)cc2OC)c2cc(C)[nH]c2c1=O,44600

# Same assay, conditions: 300 nM; DMSO control AUC in same experiment: 20197
row,Compound,area under confluence curve
1,Nc1nc(Nc2ccc3c(c2)CCC(N2CCCC2)CC3)nn1-c1cc2c(nn1)-c1ccccc1CCC2 (stereo not given),19600

# Same assay, conditions: 300 nM; DMSO control AUC in same experiment: 30008
row,Compound,area under confluence curve
1,Nc1nc(Nc2ccc3c(c2)CCC(N2CCCC2)CC3)nn1-c1cc2c(nn1)-c1ccccc1CCC2 (stereo not given),28200

# Same assay, conditions: 300 nM; DMSO control AUC in same experiment: 49143
row,Compound,area under confluence curve
1,Oc1nc(-c2ccc(C(F)(F)F)cc2)nc2c1CSCC2,49300

# Same assay, conditions: 300 nM; DMSO control AUC in same experiment: 49189
row,Compound,area under confluence curve
1,Cn1cnc2c(F)c(Nc3ccc(Br)cc3Cl)c(C(=O)NOCCO)cc21 [Selumetinib],49700

# Same assay, conditions: 1000 nM; DMSO control AUC in same experiment: 21594
row,Compound,area under confluence curve
1,Cc1cc2cc(C(=O)c3cnn(-c4cnc(Oc5c(F)cccc5F)cc4C)c3N)[nH]c2cc1NS(C)(=O)=O,18400
2,COc1cc(CCc2cc(NC(=O)c3ccc(N4CC(C)NC(C)C4)cc3)n[nH]2)cc(OC)c1 (stereo not given),20200

# Same assay, conditions: 1000 nM; DMSO control AUC in same experiment: 26668
row,Compound,area under confluence curve
1,COc1cc(CCc2cc(NC(=O)c3ccc(N4CC(C)NC(C)C4)cc3)n[nH]2)cc(OC)c1 (stereo not given),28200

# Same assay, conditions: 1000 nM; DMSO control AUC in same experiment: 27958
row,Compound,area under confluence curve
1,CN1CCN(c2nc(C3=C(c4c[nH]c5ccccc45)C(=O)NC3=O)c3ccccc3n2)CC1 [Sotrastaurin],27000

# Same assay, conditions: 1000 nM; DMSO control AUC in same experiment: 30578
row,Compound,area under confluence curve
1,Cc1nc2nc(C)c(O[C@@H]3CCN(c4ccc(-c5ccc(CN6CCOCC6)nn5)cc4)C3)c(C)n2n1,30800
